Measured values: PubChem BioAssay (Tox21)
Values joined by “and” are separate entries in the source; they are usually repeats but may differ in a detail not shown here. Equal entries are not always repeated. Records with an inconclusive call do not appear. The source holds several records for some structures; these can differ, active in one and inactive in another. Active and inactive are the calls of the source. Unless noted, the call rests on the fitted dose curve; in most records, active means well fitted curve in the direction sought with a large enough effect in the repeat runs; inconclusive means weak or mixed curves; inactive means no such curve, though single readings can be large; an effect the other way counts as inactive or inconclusive.

How the values were obtained:
[1] = A CellTox Green Cytotoxicity Assay to monitor cytotoxicity in HepG2 cells - 8 hour (AID 1224890); further: nearly all actives have a fitted effect of over 45% in size; further: potency means the concentration at half of the fitted maximal effect
Procedure, shortened: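 HepG2, 600 cells/well premixed w/ CellTox Green; 5 h settle, 37 C/5% CO2; pintool cpd add (DMSO); 37 C, 40 h; fluorescence read at 0, 8, 16, 24, 32, 40 h.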

[2] = qHTS assay to identify small molecule antagonists of the estrogen receptor alpha (ER-alpha) signaling pathway using the BG1 cell line in the presence of 0.1 nM 17-beta-estradiol - cell viability counter screen (AID 1259241); further: nearly all actives have a fitted effect of over 40% in size; further: potency means the concentration at half of the fitted maximal effect
Procedure, shortened: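 Cytotoxicity counter-screen: live-cell protease activity measured by fluorescence (30 min reagent step) in the same wells. Cells were VM7Luc4E2 with endogenous ER-alpha and ERE-driven luciferase, treated 22 hr at 37C alongside 0.1 nM 17beta-estradiol final.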

[3] = qHTS assay to identify small molecule antagonists of the androgen receptor (AR) signaling pathway using the MDA cell line in the presence of 0.5 nM R1881 - cell viability counter screen (AID 1259242); further: nearly all actives have a fitted effect of over 45% in size; further: potency means the concentration at half of the fitted maximal effect
Procedure, shortened: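 Live-cell protease fluorescence, CellTiter-Fluor, 30 min at 37C. Cells: MDA-kb2, 3,000/well, preincubated 5 hr. Compounds plus 0.5 nM R1881 final, 16 hr, 37C, 0% CO2.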

[4] = target: Androgen receptor (Homo sapiens) (UniProt P10275); assay: qHTS assay to identify small molecule antagonists of the androgen receptor (AR) signaling pathway using the MDA cell line in the presence of 0.5 nM R1881 (AID 1259243); further: nearly all actives have a fitted effect of over 50% in size
Procedure, shortened: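 MDA-kb2, MMTV-luc (AR/GR elements); 3,000 cells/well; cpd + 0.5 nM R1881 final; 16 hr 37C, 0% CO2; ONE-Glo 30 min RT; luminescence.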

[5] = target: Estrogen receptor (Homo sapiens) (UniProt P03372); assay: qHTS assay to identify small molecule antagonists of the estrogen receptor alpha (ER-alpha) signaling pathway using the BG1 cell line in the presence of 0.1 nM 17-beta-estradiol (AID 1259244); further: nearly all actives have a fitted effect of over 50% in size; further: potency means the concentration at half of the fitted maximal effect
Procedure, shortened: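 Luminescence after ONE-Glo (30 min, room temperature) measured ERE-luciferase activity in VM7Luc4E2 cells treated 22 h with compound and 0.1 nM final 17beta-estradiol as stimulator.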

[6] = qHTS assay to identify small molecule HDAC inhibitors (AID 1259364); further: potency means the concentration at half of the fitted maximal effect;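 further: wild-type HCT-116 cells with endogenous class I/II HDAC activity; nearly all actives have a fitted effect of over 45% in size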
Procedure, shortened: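 HCT-116 (wild type), 1,500 cells/well, overnight; compound 2 hr 37C 5% CO2; HDAC-Glo I/II reagent 30 min RT; luminescence readout.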

[7] = qHTS assay to identify small molecule HDAC inhibitors - cell viability counter screen (AID 1259365); further: series mostly up to about 92 µM; nearly all actives have a fitted effect of over 50% in size
Procedure, shortened: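 CellTiter-Glo luminescence (30 min, room temperature) reported viability after a 2 h compound exposure at 37 C. Cells: wild-type HCT-116, 1,500 per well, seeded the night before.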

[8] = qHTS assay to identify small molecule agonists of the sonic hedgehog signaling (Shh) pathway - cell viability counter screen (AID 1259366); further: nearly all actives have a fitted effect of over 50% in size; further: potency means the concentration at half of the fitted maximal effect
Procedure, shortened: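 Cytotoxicity counter screen: CellTiter-Fluor reagent added after 23 h compound exposure, then 1 h at 37C and fluorescence read. Cells were 3T3 Gli1-Luc, seeded 2,000 per well and dosed 4 h post-plating.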

[9] = qHTS assay to identify small molecule antagonists of the sonic hedgehog signaling (Shh) pathway - cell viability counter screen (AID 1259367); further: nearly all actives have a fitted effect of over 55% in size; further: potency means the concentration at half of the fitted maximal effect
Procedure, shortened: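 CellTiter-Fluor signal in conditioned medium-stimulated 3T3 Gli1-Luc cells, 23 hr compound exposure, 37C.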

[10] = qHTS assay to identify small molecule agonists of the sonic hedgehog signaling (Shh) pathway (AID 1259368; calls by dose curve; further: nearly all actives have a fitted effect of over 15% in size; further: potency means the concentration at half of the fitted maximal effect)
Procedure, shortened: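 Read-out: firefly luciferase luminescence from a Gli1 response element reporter stably integrated in NIH/3T3-derived 3T3Gli1-Luc cells, measured 30 min at room temperature after reagent addition. Compound exposure lasted 24 hr at 37 C, 5% CO2.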

[11] = qHTS assay to identify small molecule antagonists of the sonic hedgehog signaling (Shh) pathway (AID 1259369; calls by dose curve; further: nearly all actives have a fitted effect of over 45% in size; further: potency means the concentration at half of the fitted maximal effect)
Procedure, shortened: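 Luminescence readout: firefly Luc under Gli1 response element in 3T3Gli1-Luc cells (NIH/3T3 clone). Antagonist mode, stimulation by conditioned medium; compound exposure 24hr at 37 C, 5% CO2.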

[12] = target: Estrogen receptor beta (Homo sapiens) (UniProt Q92731); assay: qHTS assay to identify small molecule agonists of the estrogen receptor beta (ER-beta) signaling pathway (AID 1259377; active means well fitted activation curve with a large enough effect in the signal ratio in the repeat runs, not every such curve was filed as active; the % refers to the signal ratio; further: potency means the concentration at half of the fitted maximal effect)
Procedure, shortened: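 Ratiometric beta-lactamase FRET read-out came after 2 h substrate loading at room temperature. It followed 16 h compound treatment at 37C of GripTite HEK293T cells carrying a UAS-bla reporter, plated in 2% charcoal-stripped FBS medium.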

[13] = target: Estrogen receptor beta (Homo sapiens) (UniProt Q92731); assay: qHTS assay to identify small molecule antagonists of the estrogen receptor beta (ER-beta) signaling pathway (AID 1259378; active means well fitted inhibition curve with a large enough effect in the signal ratio in the repeat runs, not every such curve was filed as active; the % refers to the signal ratio; further: potency means the concentration at half of the fitted maximal effect)
Procedure, shortened: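 Antagonist mode: compounds added to beta-lactamase reporter HEK293T ER-beta-UAS cells stimulated with E2 (1nM final), 16 hr at 37C. LiveBLAzer B/G FRET substrate, 2 hours room temperature, fluorescence read-out.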

[14] = qHTS assay to identify small molecule agonists of the androgen receptor (AR) signaling pathway in the presence of an antagonist - cell viability counter screen (AID 1259379); further: nearly all actives have a fitted effect of over 25% in size; further: potency means the concentration at half of the fitted maximal effect
Procedure, shortened: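 Viability counter screen: CellTiter-Fluor fluorescence, measured in the same wells as the luciferase read-out. MDA-kb2 cells, 3,000/well, with nilutamide at 3.0uM final and compounds at 15 concentrations, 16 hr at 37C, 0% CO2.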

[15] = qHTS assay to identify small molecule agonists of the estrogen receptor beta (ER-beta) signaling pathway - cell viability counter screen (AID 1259380); further: nearly all actives have a fitted effect of over 30% in size; further: potency means the concentration at half of the fitted maximal effect
Procedure, shortened: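 Luminescence read-out (CellTiter-Glo, 30 min, room temp) taken in the same wells as the beta-lactamase reporter assay; ER-beta-UAS-bla HEK293T cells exposed to DMSO-dissolved compounds for 16 hr at 37C in 2% charcoal-stripped FBS medium.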

[16] = target: Androgen receptor (Homo sapiens) (UniProt P10275); assay: qHTS assay to identify small molecule agonists of the androgen receptor (AR) signaling pathway in the presence of an antagonist (AID 1259381; calls by dose curve; further: nearly all actives have a fitted effect of over 15% in size)
Procedure, shortened: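 Luciferase read-out (ONE-Glo, 30min room temperature) in MDA-kb2 MMTV-reporter cells; agonist mode run in presence of AR antagonist nilutamide, 3.0uM final. Compounds tested as 15-point series, 16hr exposure at 37C, 0% CO2.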

[17] = qHTS assay to identify small molecule antagonists of the estrogen receptor beta (ER-beta) signaling pathway - cell viability counter screen (AID 1259382); further: nearly all actives have a fitted effect of over 55% in size; further: potency means the concentration at half of the fitted maximal effect
Procedure, shortened: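 Luminescent ATP read-out (CellTiter-Glo, 30 min, RT) taken in the same wells as the bla reporter assay. HEK293T ER-beta-UAS-bla cells in 2% charcoal-stripped FBS were exposed to compounds with 1nM E2 for 16 hr at 37C.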

[18] = target: Estrogen receptor (Homo sapiens) (UniProt P03372); assay: qHTS assay to identify small molecule agonists of the estrogen receptor alpha (ER-alpha) signaling pathway in the presence of an antagonist (AID 1259383; calls by dose curve; further: nearly all actives have a fitted effect of over 15% in size; further: potency means the concentration at half of the fitted maximal effect; on activation: top concentration of the series differs between compounds)
Procedure, shortened: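 Luciferase luminescence (ONE-Glo, 30min at room temperature) measured in VM7Luc4E2 cells after 22hr compound exposure at 15 concentrations, with 10.0nM ICI-182,780 final present; cells express endogenous ER-alpha and carry four EREs upstream of luciferase.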

[19] = qHTS assay to identify small molecule agonists or antagonists of the thyroid stimulating hormone receptor (TSHR) signaling pathway - wild type cell line counter screen (AID 1259384; calls by dose curve)
Procedure, shortened: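 Counter screen in untransfected Hek293: compounds (15-point titration, triplicate) plus phosphodiesterase inhibitor Ro20-1724 added after 18 h plating; 30 min RT. Intracellular cAMP via competitive d2/cryptate immunoassay, 1 h incubation.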

[20] = qHTS assay to identify small molecule phospholipidosis (PLD) inducers (AID 1259344; active means well fitted curve in the direction sought with a large enough effect; an effect the other way counts as inactive or inconclusive; further: potency means the concentration at half of the fitted maximal effect)
Procedure, shortened: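 Accumulated phospholipid, stained red by LipidTOX during 24 h compound treatment of HepG2 cells at 37 C, is quantified from images as pit number and intensity, normalised per cell using Hoechst-stained nuclei.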

Measured: Potency

Sequence of Estrogen receptor (Homo sapiens) (P03372 whole entry, looked up): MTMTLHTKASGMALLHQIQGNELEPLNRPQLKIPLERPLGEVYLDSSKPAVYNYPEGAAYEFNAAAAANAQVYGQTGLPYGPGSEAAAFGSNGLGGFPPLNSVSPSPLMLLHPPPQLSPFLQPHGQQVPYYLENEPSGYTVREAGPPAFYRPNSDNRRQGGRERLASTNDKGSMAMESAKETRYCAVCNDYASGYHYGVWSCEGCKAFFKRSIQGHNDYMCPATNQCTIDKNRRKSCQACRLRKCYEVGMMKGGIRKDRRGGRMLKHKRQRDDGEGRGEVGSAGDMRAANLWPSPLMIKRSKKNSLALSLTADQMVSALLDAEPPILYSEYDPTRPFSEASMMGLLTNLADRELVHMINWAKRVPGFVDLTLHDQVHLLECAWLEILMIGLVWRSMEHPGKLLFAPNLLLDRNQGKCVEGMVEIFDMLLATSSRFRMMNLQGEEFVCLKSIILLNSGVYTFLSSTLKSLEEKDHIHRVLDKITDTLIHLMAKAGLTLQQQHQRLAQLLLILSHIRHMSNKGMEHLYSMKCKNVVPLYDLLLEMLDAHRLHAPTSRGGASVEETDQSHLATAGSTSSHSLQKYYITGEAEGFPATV
Sequence of Estrogen receptor beta (Homo sapiens) (Q92731 whole entry, looked up): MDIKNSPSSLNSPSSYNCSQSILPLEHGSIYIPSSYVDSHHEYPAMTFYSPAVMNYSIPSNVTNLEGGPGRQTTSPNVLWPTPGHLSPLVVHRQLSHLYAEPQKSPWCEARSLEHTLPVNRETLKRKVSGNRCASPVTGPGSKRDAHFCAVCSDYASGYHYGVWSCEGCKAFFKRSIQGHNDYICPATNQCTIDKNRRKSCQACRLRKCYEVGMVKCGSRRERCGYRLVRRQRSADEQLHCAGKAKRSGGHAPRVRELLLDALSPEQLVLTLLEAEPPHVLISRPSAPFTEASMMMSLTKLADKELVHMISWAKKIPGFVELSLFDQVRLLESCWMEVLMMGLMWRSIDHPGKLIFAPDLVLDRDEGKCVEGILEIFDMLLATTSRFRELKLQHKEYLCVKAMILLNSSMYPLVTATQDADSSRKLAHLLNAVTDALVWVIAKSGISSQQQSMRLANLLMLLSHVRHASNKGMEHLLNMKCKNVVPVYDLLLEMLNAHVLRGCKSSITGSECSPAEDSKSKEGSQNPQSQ
Sequence of Androgen receptor (Homo sapiens) (P10275 whole entry, looked up): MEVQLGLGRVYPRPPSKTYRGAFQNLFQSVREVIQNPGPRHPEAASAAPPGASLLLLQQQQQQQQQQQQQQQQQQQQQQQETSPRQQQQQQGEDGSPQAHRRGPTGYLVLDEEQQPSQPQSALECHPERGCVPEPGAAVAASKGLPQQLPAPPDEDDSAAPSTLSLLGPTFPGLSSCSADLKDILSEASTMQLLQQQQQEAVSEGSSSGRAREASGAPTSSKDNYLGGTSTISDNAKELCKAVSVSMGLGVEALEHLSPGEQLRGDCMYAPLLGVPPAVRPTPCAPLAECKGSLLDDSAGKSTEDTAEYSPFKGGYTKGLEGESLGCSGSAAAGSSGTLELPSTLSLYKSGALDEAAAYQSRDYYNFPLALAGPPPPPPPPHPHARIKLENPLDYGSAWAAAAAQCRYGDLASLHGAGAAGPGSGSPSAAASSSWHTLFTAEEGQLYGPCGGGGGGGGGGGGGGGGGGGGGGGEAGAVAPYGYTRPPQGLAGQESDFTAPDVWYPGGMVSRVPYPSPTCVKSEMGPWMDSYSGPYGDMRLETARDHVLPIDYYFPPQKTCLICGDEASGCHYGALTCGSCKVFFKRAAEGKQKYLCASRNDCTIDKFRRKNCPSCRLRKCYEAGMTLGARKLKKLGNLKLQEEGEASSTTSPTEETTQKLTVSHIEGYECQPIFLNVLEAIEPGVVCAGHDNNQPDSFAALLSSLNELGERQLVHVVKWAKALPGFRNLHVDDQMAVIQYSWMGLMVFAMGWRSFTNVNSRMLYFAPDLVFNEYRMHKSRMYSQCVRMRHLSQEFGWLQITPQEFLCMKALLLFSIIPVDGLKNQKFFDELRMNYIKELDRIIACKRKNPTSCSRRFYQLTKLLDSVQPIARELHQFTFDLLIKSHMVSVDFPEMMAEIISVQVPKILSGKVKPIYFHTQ

Cc1cccc([N+](=O)[O-])c1C
not listed: [18] | [19] | [20]
inactive: all other assays above

c1ccc2c(c1)c1cccc3ccc4cccc2c4c31
60.7 µM (active) and inactive: [12]
not listed: [20]
inactive: all other assays above

CC1=CCC(C(C)(C)O)CC1 (stereo unspecified)
not listed: [11] | [12] | [13] | [18]
inactive: all other assays above

COc1cc([C@@H]2c3cc4c(cc3[C@H](O)[C@H]3COC(=O)[C@H]23)OCO4)cc(OC)c1OC
active: [9] 0.106 µM | [11] 5.4 nM and 16.8 nM
not listed: [5] | [14] | [18] | [20]
inactive: all other assays above

O=S(=O)(O)c1ccc(O)cc1
not listed: [4] | [12] | [13] | [16]
inactive: all other assays above

CC(=O)C1(C)CC2=C(CCCC2(C)C)CC1C (stereo unspecified)
not listed: [5] | [18] | [20]
inactive: all other assays above

CC(C(=O)O)c1cccc(C(=O)c2ccccc2)c1 (stereo unspecified)
not listed: [4] | [16]
inactive: all other assays above

OCCO
not listed: [12] | [13] | [20]
inactive: all other assays above

C=C(C)C1CC=C(C)CC1 (stereo unspecified)
not listed: [4] | [12] | [13] | [16] | [18] | [19]
inactive: all other assays above

CNCCCC12CCC(c3ccccc31)c1ccccc12
61.1 µM (active) and inactive: [5]
54.5 µM (active) and inactive: [3] | [9]
active: [20] 7.94 µM | [8] 30.6 µM | [11] 5.45 µM | [13] 26.6 µM | [14] 54.5 µM | [15] 15.4 µM and 29.8 µM | [17] 15.4 µM and 26.6 µM
not listed: [4] | [16]
inactive: all other assays above

c1ccc2cc(Nc3ccc(Nc4ccc5ccccc5c4)cc3)ccc2c1
not listed: [5] | [18] | [19] | [20]
inactive: all other assays above

CCCCC(CC)COCC1CO1 (stereo unspecified)
not listed: [4] | [16] | [20]
inactive: all other assays above

CCC(C)CO (stereo unspecified)
inactive and 49 µM (active): [1]
not listed: [4] | [12] | [13] | [16] | [18] | [20]
inactive: all other assays above

CCCCNS(=O)(=O)c1ccccc1
not listed: [4] | [16] | [18] | [20]
inactive: all other assays above

c1ccc2sc(SSN3CCOCC3)nc2c1
active: [8] 48.5 µM | [9] 54.4 µM | [11] 9.67 µM | [15] 30.6 µM
not listed: [4] | [12] | [13] | [16] | [17] | [20]
inactive: all other assays above

C[C@]12CCC(=O)C=C1CC[C@@H]1[C@@H]2C(=O)C[C@@]2(C)[C@H]1CC[C@]2(O)C(=O)CO
54.5 µM (active) and inactive: [11]
not listed: [4] | [8] | [16] | [18] | [19]
inactive: all other assays above

COC(=O)CCC(=O)OC
not listed: [4] | [12] | [13] | [16] | [20]
inactive: all other assays above

Cn1cnc([N+](=O)[O-])c1Sc1ncnc2nc[nH]c12
active: [9] 19.2 µM | [11] 30.4 µM | [15] 4.83 µM and 8.41 µM
not listed: [4] | [8] | [16] | [18]
inactive: all other assays above

COc1ccc(OC)c(C(O)CNC(=O)CN)c1 (stereo unspecified)
not listed: [4] | [12] | [13] | [15] | [16] | [18]
inactive: all other assays above

Nc1ccccc1N
inactive and 27.3 µM (active): [18]
inactive and 54.5 µM (active): [5]
active: [1] 56.2 µM | [6] 19.8 µM | [10] 788 nM and 13.7 µM
inactive and 30.6 µM (active): [11]
not listed: [4] | [8] | [12] | [16]
inactive: all other assays above

c1ccc2c(c1)Oc1ccccc1S2
not listed: [4] | [16] | [18] | [20]
inactive: all other assays above

c1ccncc1
not listed: [4] | [16] | [20]
inactive: all other assays above

OC1CCCCCCCCCCC1
active: [1] 43.6 µM
not listed: [4] | [12] | [13] | [16] | [20]
inactive: all other assays above

CC(CCC(=O)O)(c1ccc(O)cc1)c1ccc(O)cc1
not listed: [4] | [13] | [16] | [18] | [20]
inactive: all other assays above

CC(C)=CCCC(C)CCO (stereo unspecified)
not listed: [4] | [16] | [20]
inactive: all other assays above

Nc1ccc(Cl)cc1Cl
not listed: [4] | [12] | [13] | [16] | [20]
inactive: all other assays above

COC(=O)C1=C(C)NC(C)=C(C(=O)OCCN(C)Cc2ccccc2)C1c1cccc([N+](=O)[O-])c1 (stereo unspecified)
active: [2] 54.2 µM | [5] 68.2 µM | [8] 30.5 µM and 11.9 µM | [9] 48.3 µM and 2.37 µM | [11] 68.2 µM | [14] 60.8 µM | [15] 68.2 µM and 29.8 µM | [17] 60.8 µM
inactive: [1] | [6] | [7] | [10] | [18] | [19]
60.8 µM (active) and inactive: [3]

CC(C)OB(OC(C)C)OC(C)C
not listed: [4] | [16] | [18] | [19] | [20]
inactive: all other assays above
